Several values for one entry are separate records, joined by “and”; a condition that tells them apart may be missing. Identical values can stand only once. The whole screen tested about 16,000 compounds, of which about 5,100 (32%) were called active. Another 25% or so got no clear call; they are omitted. The list shows a part of the results. A number with no mark means an inactive call. Calls come from the whole dose curve; as a rule, active = well fitted curve in the direction sought with a large enough effect; inconclusive = small, poorly fitted or top-dose-only effect, or effect the other way; inactive = no such curve, though single readings can be large or run the other way. Square brackets hold non-standard residues; d marks the D form. Peptide text beside a SMILES is read from it.
These compounds were tested against Cytochrome P450 3A4 (Homo sapiens) (UniProt P08684) (assay: Cytochrome panel assay with activity outcomes). Conditions: recombinant CYP, pro-luciferin dealkylation, luminescence, p450-cyp3a4; series mostly up to 57.1 µM; activity, negative = inhibition: at the top concentration.
Cytochrome P450 3A4 (Homo sapiens), sequence (P08684 whole entry, looked up): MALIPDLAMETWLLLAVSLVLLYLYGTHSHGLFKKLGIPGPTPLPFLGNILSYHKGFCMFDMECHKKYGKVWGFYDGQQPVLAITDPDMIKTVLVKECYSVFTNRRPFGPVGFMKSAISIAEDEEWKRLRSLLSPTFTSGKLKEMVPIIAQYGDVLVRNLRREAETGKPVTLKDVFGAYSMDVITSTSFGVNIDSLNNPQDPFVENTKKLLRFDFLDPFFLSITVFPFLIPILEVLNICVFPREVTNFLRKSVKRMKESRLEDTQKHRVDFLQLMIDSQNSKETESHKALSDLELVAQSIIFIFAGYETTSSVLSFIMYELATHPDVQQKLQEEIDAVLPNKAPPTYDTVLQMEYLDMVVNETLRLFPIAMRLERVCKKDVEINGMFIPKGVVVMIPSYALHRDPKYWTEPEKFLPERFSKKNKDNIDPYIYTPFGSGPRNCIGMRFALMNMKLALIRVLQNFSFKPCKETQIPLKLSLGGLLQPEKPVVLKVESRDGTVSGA
% is set by controls: 0 for no effect and ±100 for the full control effect.

Row | Structure (SMILES) | activity, negative = inhibition | AC50
1 | O=C(Nc1ccc2ccccc2c1)[C@@H]1C[C@H]1[C@@H](NP(=O)(c1ccccc1)c1ccccc1)c1ccccc1 | -44.6% | 
2 | COc1ccc(-c2nc3cnc(Nc4ccccc4)nc3n(CCC#N)c2=O)cc1 | -23.2% | 
3 | CCOc1cc(/C=N/NC(=O)COc2cccc(C)c2)ccc1OC(=O)c1cccs1 |  | 14.1 µM (active)
4 | CNc1nc(NCCOC23CC4CC(CC(C4)C2)C3)nc(OCC(F)(F)F)n1 |  | 25.1 µM (active)
5 | O=C(N/N=C/c1cccc(C(F)(F)F)c1)C1CCN(c2ncc(C(F)(F)F)cc2Cl)CC1 | -7.12% | 
6 | Cc1cc(NC(=O)C2CCCC2)n(-c2nc3ccccc3[nH]2)n1 |  | 11.2 µM (active)
7 | CC(=O)N1c2ccc(S(=O)(=O)CCC(=O)O)cc2CC1C (stereo unspecified) | -7.01% | 
8 | CCC(=O)OCN1C(=O)C=CC1=O | 2.64% [at 11.4 µM] | 
9 | N#C[C@H](c1ccccc1)N1CCCN([C@@H](C#N)c2ccccc2)C1c1ccccc1O (stereo partly specified) | -24.5% [at 11.4 µM] | 
10 | O=C(O)c1ccc(S(=O)(=O)N=Nc2c(O)[nH]c3ccccc23)cc1 | 14.3% [at 11.4 µM] | 
11 | CN1CCN(c2ncnc3ccc(-c4ccccc4Cl)cc23)CC1 |  | 5.01 µM (active)
12 | COC(=O)C/C=C1\c2ccccc2[C@H](OC)[C@H]1C | -2.89% [at 11.4 µM] | 
13 | COc1ccc2nccc(SCC(=O)O)c2c1 | -8.31% [at 11.4 µM] | 
14 | Cc1cccc(Nc2ccccc2C(=O)OCC(=O)NCc2ccco2)c1C |  | 15.8 µM (active)
15 | O=C(O)/C=C\c1c2ccc(=O)c(O)c-2oc2c(O)c(O)ccc12 | -22.7% [at 11.4 µM] | 
16 | COc1cccc(Cn2c(=O)cnc3cnc(OC)nc32)c1 |  | 10 µM (active)
17 | COc1ncc2nc(-c3ccc(Cl)cc3)c(=O)n(-c3ccccc3)c2n1 | 11.2% | 
18 | NC(=S)Nc1ccc(Oc2ccc(NC(N)=S)cc2)cc1 |  | 4.47 µM (active)
19 | COc1cc(/C=C\C(=O)N2CCC=CC2=O)cc(OC)c1OC | -8.08% [at 25.6 µM] | 
20 | CC(C)(CCc1nc2ccccc2[nH]1)C(=O)O | -1.06% [at 11.4 µM] | 
21 | CN1CCc2c(c3c(n2C)CCN(C)[C@H]3c2ccccc2F)[C@@H]1c1ccccc1F |  | 7.94 µM (active)
22 | CCCCN(CC)Cc1ccc(CNC(=O)Nc2ccc(OC)cc2OC)o1 |  | 22.4 µM (active)
23 | COc1ccc(-n2c(=O)c(-c3ccc(F)cc3)nc3cnc(N4CCOCC4)nc32)cc1 | -15.1% | 
24 | Cc1noc(C)c1C(=O)N1CCC2(CCN(Cc3nccs3)CC2)CC1 | -15.6% | 

Row | Structure (SMILES) | activity, negative = inhibition | AC50
25 | Oc1ccccc1CNn1cnnc1 | -12.2% | 
26 | O=c1[nH]c(=O)n([C@@H]2C[C@H](O)[C@H](CO)O2)cc1C(F)(F)F | -12.5% [at 25.6 µM] | 
27 | Cc1ccc(S(=O)(=O)N[C@@H](CCc2ccccc2)CC(=O)C(C)(C)C)cc1 |  | 1.58 µM (active)
28 | COCCNC(=O)C1CC(c2cccc(OC)c2)=NO1 (stereo unspecified) | -28.1% | 
29 | COc1ccccc1CN1CCCC2(CCN(C(=O)c3ccncc3)CC2)C1 |  | 6.31 µM (active)
30 | C/C(=N/Nc1ccc2ccccc2n1)c1ccccc1O |  | 3.16 µM (active)
31 | CN(Cc1ccco1)c1ncnc2ccc(-c3ccc4c(c3)OCO4)cc12 |  | 2.51 µM (active)
32 | c1csc(CNCCCN2CCOCC2)c1 | -5.52% | 
33 | c1ccc2cc(-c3csnn3)ccc2c1 | 16% | 
34 | COc1ccccc1-c1cncnc1-n1ccnc1 |  | 0.251 µM (active)
35 | COC(=O)c1cc2n(n1)CCN(Cc1ccccc1F)C2=O | 17.9% [at 2.29 µM] | 
36 | CN1CCN(c2ncc3ncc(=O)n(C[C@H]4CCCO4)c3n2)CC1 | 10.6% | 
37 | Cc1ccccc1-c1cncnc1NC1CCNCC1 |  | 15.8 µM (active)
38 | CCc1cc2c(=O)c(-c3cnn(-c4ccccc4)c3)coc2c(CN2CCOCC2)c1O | 12.2% [at 11.4 µM] | 
39 | Cc1ccc(-c2nc3ccccc3o2)cc1NC(=O)Cc1cccs1 | 28.9% | 
40 | O=C(Nc1nnc(CCS(=O)(=O)c2ccc(Br)cc2)s1)c1ccc([N+](=O)[O-])cc1 | -8.9% [at 2.29 µM] | 
41 | CCCSc1nc(C)cc(C)c1C(N)=O | 9.69% | 
42 | O=C(c1cc(O)c(O)c([N+](=O)[O-])c1)c1ccccc1F |  | 20 µM (active)
43 | CC(C)CNc1nc(N)[nH]c(=O)c1NC=O | -1.52% [at 11.4 µM] | 
44 | NN(CC(=O)O)CC(=O)O | -4.66% [at 11.4 µM] | 
45 | CC(NC(=O)CCSc1nc(-c2ccco2)cc(C(F)(F)F)n1)c1ccccc1 (stereo unspecified) |  | 20 µM (active)
46 | Brc1[nH]nc2ccccc12 |  | inactive
47 | COc1ccccc1-c1cc(NCc2cccc(C)c2)ncn1 |  | 6.31 µM (active)
48 | CCOC(=O)CCN1C(=O)[C@H]2[C@H]3[C@H](O)[C@H](O)C/C(=N/OCC(C)C)[C@@H]3CC[C@@H]2C1=O | -27.7% [at 11.4 µM] | 

Row | Structure (SMILES) | activity, negative = inhibition | AC50
49 | C(=N\N1CCN(C2c3ccccc3-c3ccccc32)CC1)/c1cccnc1 |  | 12.6 µM (active)
50 | COc1cc(CNCc2ccccn2)ccc1OCc1ccc(Cl)cc1Cl |  | 0.501 µM (active)
51 | CCCCn1c(SC(C)C(N)=O)nc2cc(C(=O)OC)ccc2c1=O (stereo unspecified) | -24% | 
52 | COc1cc(/C=C(\C#N)C(=O)NCC2CCCO2)c([N+](=O)[O-])cc1OC (stereo unspecified) | 12.9% | 
53 | C[C@@H]1O[C@@H](n2cc(F)c(=O)[nH]c2=O)[C@H](O)[C@@H]1O | -11.7% | 
54 | Cc1cnc(CNc2ncncc2-c2ccccc2C)cn1 |  | 1 µM (active)
55 | O=C(/C=C/c1ccccc1)NC(NC(=S)Nc1ccc(Cl)cc1)C(Cl)(Cl)Cl (stereo unspecified) |  | 4.47 µM (active)
56 | O=C1c2c(O)cc(O)cc2O[C@@H](c2ccc(O)c(O)c2)[C@H]1O |  | 10 µM (active)
57 | CCOC(=O)CCN1C(=O)[C@H]2[C@@H]3[C@H](O)[C@H](O)CC(=O)[C@H]3CC[C@H]2C1=O | -4.78% [at 11.4 µM] and -14.8% [at 11.4 µM] | 
58 | CCC(=O)Nc1cc(-c2nn(C)c(=O)c3ccccc23)ccc1N1CCCCC1 | -26.6% | 
59 | Nc1ccn([C@H]2O[C@@H](COP(=O)(O)O)[C@@H](O)[C@H]2O)c(=O)n1 | -4.22% [at 11.4 µM] | 
60 | CC(Cc1ccccc1)NC(=O)CSc1nc2nc3c(cc2c(=O)n1-c1ccccc1)COC(C)(C)C3 (stereo unspecified) |  | 7.94 µM (active)
61 | COc1ccc(-n2c(=O)c(-c3ccc(Cl)cc3)nc3cnc(N4CCNCC4)nc32)cc1 | -1.14% | 
62 | CN(C)S(=O)(=O)Oc1ccc(Cl)cc1C(=O)Nc1cccc(C(F)(F)F)c1 |  | 12.6 µM (active)
63 | CC(=O)ON(C(C)=O)S(=O)(=O)c1ccc(Cl)cc1 | -17.1% | 
64 | Cc1ccc(S(=O)(=O)N2CCN(C(=O)c3ccccc3)C2C(C)C)cc1 (stereo unspecified) |  | 2 µM (active)
65 | O[C@@H](c1cc([C@@]23C[C@H]4CC[C@@H]2C[C@H](C4)C3)nc2c(Cl)cc(Cl)cc12)[C@@H]1CCCCN1 | -22.3% [at 11.4 µM] | 
66 | CN1CCN(c2ccc([N+](=O)[O-])cc2C(=O)N2CCOCC2)CC1 | -0.527% | 
67 | CC1(O)c2ccccc2C(=O)N1CCc1ccccc1F (stereo unspecified) | -27% | 
68 | C/C(CCN1CCc2nc(-c3ccccc3)c(-c3ccccc3)cc2C1)=N\O[C@@H](C)c1cn([C@@H]2COC[C@@H]2O)nn1 | -37.3% [at 11.4 µM] | 
69 | Nc1ncnc2c1ncn2CCCCC(=O)O | -8.48% [at 11.4 µM] | 
70 | CC(=O)N1CCC2(CC1)CN(c1ccccn1)C2 | -8.58% | 
71 | CCOC(=O)Cc1csc(NS(=O)(=O)c2ccccc2)n1 | 6.45% [at 2.29 µM] | 
72 | CCOC(=O)C1=C(C)NC(=O)NC1c1ccoc1 (stereo unspecified) | 15% [at 2.29 µM] | 

Row | Structure (SMILES) | activity, negative = inhibition | AC50
73 | Cc1ccc2c(c1)N(CC(=O)NCc1cccs1)C(=O)C(C)O2 (stereo unspecified) | -21.8% [at 2.29 µM] | 
74 | Cc1cc(NC(=O)c2ccco2)ccc1-n1cnnn1 |  | 8.91 µM (active)
75 | CC(=O)c1c(C)nc(-c2ccccc2)n1O | -11% | 
76 | O=C(c1cccc(F)c1)N1CCC[C@@]2(CCN(c3ccccc3)C2)C1 |  | 6.31 µM (active)
77 | CC[C@@H]1CC(=O)N(SC[C@H](N)C(=O)O)C1=O | -4.06% [at 11.4 µM] | 
78 | Cc1cc(C)cc(N(CC(=O)NCCSc2ccccn2)S(=O)(=O)c2ccccc2)c1 |  | 3.98 µM (active)
79 | Cc1ccc(NC(=O)CN2C(=O)N/C(=C/c3ccc(C)o3)C2=O)cc1 | 7.39% [at 2.29 µM] | 
80 | CC(=O)N(CC(O)CN(C(C)=O)c1c(I)c(C(=O)NC[C@@H](O)CO)c(I)c(C(=O)NC[C@@H](O)CO)c1I)c1c(I)c(C(=O)NC[C@@H](O)CO)c(I)c(C(=O)NC[C@@H](O)CO)c1I | 3.05% [at 25.6 µM] | 
81 | CCNc1nc(NCC)nc(N(C)N)n1 | -10.2% | 
82 | O=C(CSc1ccc(Cl)cc1)Nc1cccc(NC(=O)c2ccco2)c1 | -17.5% [at 11.4 µM] | 
83 | O=C(CSc1nc2nc(-c3cccs3)cc(C(F)(F)F)c2c(=O)[nH]1)NCc1ccco1 |  | 14.1 µM (active)
84 | CCCCCCCOC1(c2ccccc2)OC(=O)c2ccccc21 (stereo unspecified) | -21.5% | 
85 | N[C@H](CO)C(=O)NCC(=O)O (H-[dS]-Gly-OH) | -1.48% [at 11.4 µM] | 
86 | NC1=C2NC=N[C@@H]2N(C/C=C\c2ccccc2)C=N1 | -17.9% [at 11.4 µM] | 
87 | COc1ccc(Oc2ncc3nc(-c4cccs4)c(=O)n(-c4ccccc4)c3n2)cc1 |  | 2.51 µM (active)
88 | COc1cccc(-c2cc(C(F)(F)F)nc(N3CCN(c4ccccc4)CC3)n2)c1 | 9.75% | 
89 | CC(C)c1ccc(O)c(NC(=O)c2ncn[nH]2)c1 |  | 10 µM (active)
90 | CC(C)NC[C@@H](O)c1ccc(O)c2ncccc12 | -1.42% [at 11.4 µM] | 
91 | Cn1c(/C=N/NC(=O)c2ccccc2Br)nc2ccccc21 |  | 10 µM (active)
92 | CCOC(=O)C1CCN(Cc2cnc(Oc3ccc(OC)cc3)s2)CC1 | 9.79% | 
93 | C=CCNc1cnn(-c2ccc(C)cc2)c(=O)c1Cl |  | 4.47 µM (active)
94 | Cc1cccc(NC(=O)CSc2nc(-c3ccccc3)c(C#N)c(=O)[nH]2)c1C | 4.48% [at 0.457 µM] | 
95 | C=C(C)COc1ccc(-c2n[nH]c(C)c2-c2ccc(OC)cc2)c(O)c1 |  | 10 µM (active)
96 | O=C1OC2CC3CC1CC(O)(C3)C2 (stereo unspecified) | 30% | 

Source: PubChem BioAssay AID1851 (National Center for Advancing Translational Sciences (NCATS), 2009)
